Assay outcomes (PubChem)
An excerpt weighted towards active compounds, which were near 12% of everything screened.
JMJD2A Tudor inh: JMJD2A Tudor domain (human) inhibition; AlphaScreen JMJD2A-Tudor / H3K4me3 peptide binding; 390,000 tested, 4.4% active; O75164; AID 504339; Potency, µM (top dose mostly 114 µM), for the others: top-dose activity change, negative = inhibition, usual class: inhibitors; further: potency means the concentration at half of the fitted maximal effect; on the % scale 0 is the no-effect control and ±100 the full control effect; nearly all actives have a fitted effect of over 50% in size
HP1b binding inh: inhibitors of HP1-beta chromodomain binding to methylated histone tails; AlphaScreen HP1-beta / biotin-H3K9me3 peptide binding; Potency, µM (titrated, usually from 114 µM), inactives show at the top dose activity change, negative = inhibition, hits mostly inhibitors; 390,000 tested, 0.56% active; AID 540317; further: potency means the concentration at half of the fitted maximal effect; nearly all actives have a fitted effect of over 70% in size
Target sequence (P83916 whole entry, looked up): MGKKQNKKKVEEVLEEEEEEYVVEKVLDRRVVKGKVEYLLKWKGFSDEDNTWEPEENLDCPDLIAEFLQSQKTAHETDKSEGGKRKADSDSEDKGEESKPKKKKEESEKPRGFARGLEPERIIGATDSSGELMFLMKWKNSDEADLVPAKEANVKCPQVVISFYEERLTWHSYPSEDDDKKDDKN
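AlphaScreen: HP1-beta (50 nM) preformed 30 min with biotin-H3(1-18)K9me3 peptide (50 nM) in PBS pH 7.4, 0.01% Tween-20. Compound added for 30 min at RT, then streptavidin donor/nickel chelate acceptor beads (10 ug/mL) for 30 min.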
BAZ2B inh: blocks human BAZ2B; AlphaScreen BAZ2B-H3K14Ac peptide displacement; Potency, µM (highest dose often 114 µM), inactives show at the top dose activity change, negative = inhibition, most hits filed as inhibitors; Q9UIF8; 360,000 tested, 4.4% active; AID 504333; further: potency means the concentration at half of the fitted maximal effect; on the % scale 0 is the no-effect control and ±100 the full control effect; nearly all actives have a fitted effect of over 60% in size
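Inhibition is scored as reduced AlphaScreen emission. The BAZ2B/b-H3(5-23)K14Ac complex (50 nM each) in PBS pH 7.4, 0.01% Tween-20 meets compound (up to 110 uM) for 30 min at RT before bead addition.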
PI5P4Ka inh: blocks human PI5P4K alpha kinase activity; P48426; PI5P4Kalpha enzyme, ADP-Glo luminescence, 60 min; stronger effect = lower value; 330,000 tested, 1.2% active; AID 652105; max response, %; active means max response of -50% or lower; inconclusive means between -30% and -50%; inactive means -30% or higher; further: value at the top dose of about 77 µM; on the % scale 0 is the no-effect control and ±100 the full control effect
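Compounds were pin-transferred onto PI5P4Kalpha and substrate in HEPES pH 7.4 buffer with EGTA, CHAPS and 5% DMSO. ATP (5 microM final) started the reaction, which ran 60 minutes at room temperature before ADP-Glo detection.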
PLK1 PBD inh: inhibitors of human PLK1 polo-box domain binding. Plk1 PBD binding of FITC phosphopeptide, fluorescence polarization. Potency, µM, inactives show max response, negative = inhibition, actives largely listed as inhibitors. AID 720504. 360,000 tested, 2.8% active; further: potency means the concentration at half of the fitted maximal effect; series mostly up to about 57 µM; on the % scale 0 is the no-effect control and ±100 the full control effect; nearly all actives have a fitted effect of over 65% in size
G9a inh: blocks human histone lysine methyltransferase G9a | Potency, µM (series often up to 102 µM), for the others: top-dose activity, negative = inhibition, actives largely listed as inhibitors | 350,000 tested, 8.8% active | G9a H3K9 monomethylation, AlphaScreen, 2 h; further: potency means the concentration at half of the fitted maximal effect; on the % scale 0 is the no-effect control and ±100 the full control effect; nearly all actives have a fitted effect of over 75% in size
Target sequence (Q96KQ7 913-1193 limits assumed): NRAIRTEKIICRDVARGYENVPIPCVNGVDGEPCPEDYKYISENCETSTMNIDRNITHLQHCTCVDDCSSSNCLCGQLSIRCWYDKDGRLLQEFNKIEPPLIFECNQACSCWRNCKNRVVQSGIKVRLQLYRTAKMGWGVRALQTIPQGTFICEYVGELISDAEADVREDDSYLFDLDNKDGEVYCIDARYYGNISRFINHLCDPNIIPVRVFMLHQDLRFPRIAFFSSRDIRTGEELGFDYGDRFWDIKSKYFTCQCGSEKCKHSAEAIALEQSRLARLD
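AlphaScreen detection with an anti-monomethyl H3K9 antibody quantified product after a 2 h room-temperature reaction containing 500 nM biotinylated H3K9 peptide, 20 µM SAM and 20 nM enzyme, which had been preincubated 15 min with compound.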
Active calls of the source: *; ! = not active in a repeat; [ ] = another dose, or the depositor's remark. Unless noted, the call rests on the fitted dose curve; in most records, active means well fitted curve in the direction sought with a large enough effect; inconclusive means small, poorly fitted or top-dose-only effect, or another doubt; inactive means no such curve, though single readings can be large; an effect the other way counts as inactive or inconclusive.

For O=C(O)Cn1c2c(c3ccccc31)CSc1ccc(Cl)cc1-2 the results were JMJD2A Tudor inh inconclusive, HP1b binding inh -18%, BAZ2B inh inconclusive, PI5P4Ka inh -18, PLK1 PBD inh 13µM* and G9a inh inconclusive.
COc1ccc(C(=O)NC(=S)Nc2cccc3ncccc23)cc1[N+](=O)[O-] was read as JMJD2A Tudor inh -14%, HP1b binding inh 12%, BAZ2B inh -21%, PI5P4Ka inh 0, PLK1 PBD inh -21% and G9a inh -23%.
Screening CC(=O)NC(CC(=O)Nc1cccc(S(=O)(=O)N2CCCCC2)c1)c1ccccc1 (configuration not stated) returned JMJD2A Tudor inh -19%, HP1b binding inh 4%, BAZ2B inh -24%, PI5P4Ka inh -3, PLK1 PBD inh -3% and G9a inh 50µM*.
For CC1=C(C(=O)N2CCOCC2)CC(CC(=O)NCc2cccc3ccccc23)C(=O)N1Cc1ccc(C(C)(C)C)cc1 (configuration not stated) the results were PI5P4Ka inh 14 and PLK1 PBD inh 2%.
`C=CCc1cccc2cc(NC(C)=O)c(=O)oc12` gave JMJD2A Tudor inh 1%[11.4 µM], HP1b binding inh -16%, BAZ2B inh 9%, PI5P4Ka inh -7, PLK1 PBD inh 27µM* and G9a inh 20%[59 µM].
For Cc1ccc(Nc2nc(-c3ccc(S(=O)(=O)N4CCOCC4)cc3)cs2)cc1Cl the results were JMJD2A Tudor inh -30%, HP1b binding inh 8%, BAZ2B inh 0%, PI5P4Ka inh 4, PLK1 PBD inh -2% and G9a inh 1%[59 µM].
COc1ccc2[nH]c(=O)c(CN(Cc3ccco3)Cc3nnnn3Cc3ccccc3)cc2c1 was read as JMJD2A Tudor inh -3%, HP1b binding inh 21%, BAZ2B inh 2%, PI5P4Ka inh -14, PLK1 PBD inh -5% and G9a inh 50µM*.
For Cc1ccc(C)c(CSc2nc3ccncc3n2CC(=O)Nc2ccc(N(C)C)cc2)c1 the results were JMJD2A Tudor inh inconclusive, HP1b binding inh -9%, BAZ2B inh inconclusive and G9a inh 5µM*.
For O=C(CSc1nc2ccccc2o1)NC(=O)NCc1ccco1 the results were JMJD2A Tudor inh inconclusive, HP1b binding inh 1%, BAZ2B inh inconclusive, PI5P4Ka inh -14, PLK1 PBD inh -11% and G9a inh 41%[12.7 µM].
O=[N+]([O-])c1cccc(Cl)c1N1CCOCC1 was read as JMJD2A Tudor inh -21%, HP1b binding inh -12%, BAZ2B inh -9%, PI5P4Ka inh -5, PLK1 PBD inh -10% and G9a inh 14%.
For O=C(O)C1Nc2c(C(F)(F)F)ccc(Cl)c2C2C=CCC12 (configuration not stated) the results were JMJD2A Tudor inh -26%, HP1b binding inh -4%, BAZ2B inh inconclusive, PI5P4Ka inh -27, PLK1 PBD inh 27µM* and G9a inh 10µM*.
CCCCC(=O)NC(c1cccc([N+](=O)[O-])c1)c1ccc2cccnc2c1O (configuration not stated) was read as JMJD2A Tudor inh 32µM*, HP1b binding inh 49%, PI5P4Ka inh 1 and PLK1 PBD inh 2%.
`O=[S+]([O-])(c1ccc2c(c1)OCCO2)N1CCN([S+](=O)([O-])c2c(F)cc(F)cc2Br)CC1` gave JMJD2A Tudor inh -24%.
Screening COc1cccc(C2C(C(=O)Nc3ccccc3OC)=C(C)Nc3nc4ccccc4n32)c1 (configuration not stated) returned JMJD2A Tudor inh -27%, HP1b binding inh 39%, BAZ2B inh -21% and G9a inh -20%[59 µM].
For COc1cccc(C(=O)N2CCN(C3CCN(Cc4ccccc4)CC3)CC2)c1 the results were BAZ2B inh 28µM* and G9a inh 8.9µM*.
`COc1ccc(N2CCN(c3ncnc4onc(-c5ccc(F)cc5)c34)CC2)cc1` gave JMJD2A Tudor inh inconclusive, HP1b binding inh -1%, BAZ2B inh -33%[57.1 µM] and G9a inh 18µM*.
Screening CCN(Cc1ccccc1)C(=O)Cn1c(=O)n(-c2ccc(F)c(Cl)c2)c(=O)c2sc3ccccc3c21 returned JMJD2A Tudor inh -6%, HP1b binding inh 40%, BAZ2B inh 1% and G9a inh 0%[59 µM].
For Cn1c(=O)[nH]c(=O)c2c1nc(SCCC(=O)O)n2Cc1cccc(Br)c1 the results were JMJD2A Tudor inh -20%, HP1b binding inh 66%, BAZ2B inh -13%, PI5P4Ka inh -15, PLK1 PBD inh -20% and G9a inh 35µM*.
COc1ccc(Nc2cccc(Cl)c2)c(C(=O)O)c1 was read as JMJD2A Tudor inh -30%, HP1b binding inh -13%, BAZ2B inh -25%, PI5P4Ka inh -12, PLK1 PBD inh -7% and G9a inh -8%[59 µM].
Screening COc1ccc(CCN2C(=O)CCC2(C)c2nnnn2Cc2ccccc2)cc1OC (configuration not stated) returned PI5P4Ka inh 0 and PLK1 PBD inh -5%.
For CCOc1ccc(CN2CCNC(=O)C2CC(=O)NC2CCCCCC2)cc1 (configuration not stated) the results were JMJD2A Tudor inh -21%, HP1b binding inh 27%, BAZ2B inh -26%, PI5P4Ka inh 5, PLK1 PBD inh -6% and G9a inh 40µM*.
For N#CCSC1=Nc2ccccc2C2=NC(CCC(=O)N3CCN(c4ccccc4)CC3)C(=O)N12 (configuration not stated) the results were JMJD2A Tudor inh -22%, HP1b binding inh 28%, BAZ2B inh inconclusive, PI5P4Ka inh -29, PLK1 PBD inh inconclusive and G9a inh 45µM*.
`CC1CCCN(CC(=O)Nc2ccc(S(=O)(=O)N3C(C)CCCC3C)cc2)C1` (configuration not stated) gave PI5P4Ka inh 1 and PLK1 PBD inh 0%.
`CCNC(=O)c1c(NC(=O)c2nc(S(=O)(=O)CC)ncc2Cl)sc2c1CCCC2` gave JMJD2A Tudor inh -14%, HP1b binding inh 32%, BAZ2B inh -17% and G9a inh 1%[59 µM].
Screening CC1CCN(C(=O)Cn2cc(SCC(=O)Nc3ccccc3C(F)(F)F)c3ccccc32)CC1 returned JMJD2A Tudor inh -29%, HP1b binding inh 43%, BAZ2B inh 3% and G9a inh -5%[59 µM].
Screening Cc1cc(N2CCN(C)CC2)ccc1NC(=O)c1ccc(-c2ccc(Cl)cc2)o1 returned JMJD2A Tudor inh 40µM*, HP1b binding inh inconclusive, BAZ2B inh 35µM*, PI5P4Ka inh -2, PLK1 PBD inh -21% and G9a inh 32µM*.
